# Laboratory results reported in PubChem BioAssay.
# Potency and affinity values are given separately. Activity calls are given as the source filed them. The rule behind the calls is not given here.
# Assay: cytotoxicity in OVCAR8 ovarian cancer cells, dose response, PAX8 project, cell-based, plate reader, dry powder samples (AID 743197)
# Details: series mostly up to 35 µM; activity change, negative = cytotoxicity: at the top concentration
row,Compound,"activity change, negative = cytotoxicity"
1,C[C@H]1CCCCO[C@H](CN(C)S(=O)(=O)c2ccc(Cl)cc2)[C@@H](C)CN([C@@H](C)CO)C(=O)c2cc(NS(=O)(=O)c3ccc(Cl)cc3)ccc2O1,3.04% (inactive)
2,C[C@@H]1CCCCO[C@H](CN(C)C(=O)Nc2ccc(C(F)(F)F)cc2)[C@H](C)CN([C@@H](C)CO)C(=O)c2cc(NS(=O)(=O)c3ccc(Cl)cc3)ccc2O1,-4.06% (inactive)
3,C[C@H](CO)N1C[C@H](C)[C@@H](CN(C)Cc2ccc(Cl)c(Cl)c2)OCCCC[C@H](C)Oc2ccc(NC(=O)Nc3ccccc3)cc2C1=O,-8.6% (inactive)
4,C[C@@H]1CN([C@@H](C)CO)C(=O)c2cc(NC(=O)c3ccccc3)ccc2O[C@@H](C)CCCCO[C@H]1CN(C)Cc1ccc(C(F)(F)F)cc1,-32% (inactive)
5,Cc1ccc(S(=O)(=O)Nc2ccc3c(c2)C(=O)N([C@H](C)CO)C[C@H](C)[C@H](CN(C)C(=O)c2ccccc2)OCCCC[C@H](C)O3)cc1,-5.72% (inactive)
